# Bioassay records (PubChem)
# An excerpt weighted towards active compounds, which were near 2.4% of everything screened.
# D2 PAM-1: positive allosteric modulators of human D2 dopamine receptor; HEK293 T-REx D2, calcium flux, EC20 dopamine potentiation; potentiation, % at 10 µM; hit rate 0.34% among 340,000; AID 485347;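 active means potentiation over 3 SD above the plate norm, cut at about 30% in these data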; further: 0% is about no effect
# Target sequence (P14416 whole entry, looked up): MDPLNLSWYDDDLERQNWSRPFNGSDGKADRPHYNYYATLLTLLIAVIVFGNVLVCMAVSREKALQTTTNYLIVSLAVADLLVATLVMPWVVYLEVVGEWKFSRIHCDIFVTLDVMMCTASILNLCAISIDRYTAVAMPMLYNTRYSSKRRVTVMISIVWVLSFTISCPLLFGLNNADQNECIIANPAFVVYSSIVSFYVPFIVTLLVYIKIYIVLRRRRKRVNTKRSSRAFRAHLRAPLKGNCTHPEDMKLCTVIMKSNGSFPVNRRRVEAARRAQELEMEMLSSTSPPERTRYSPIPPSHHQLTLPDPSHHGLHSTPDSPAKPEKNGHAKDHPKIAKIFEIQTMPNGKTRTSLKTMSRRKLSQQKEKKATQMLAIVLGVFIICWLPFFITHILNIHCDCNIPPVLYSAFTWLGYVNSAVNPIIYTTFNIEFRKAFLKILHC
#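 Potentiation of an EC20 dopamine calcium response measured kinetically over 180 s, after a preceding 180 s compound-only read flagging agonists. Cells: inducible Hek293 Trex D2 line, 4000/well, cultured overnight at 30 C before dye loading.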
# D2 ag-1: agonists of human D2 dopamine receptor (beta-arrestin); DiscoveRx PathHunter D2 beta-arrestin, luminescence, 90 min; 100% = 57 uM dopamine signal; activation, % (no concentration beside the values); hit rate 0.084% among 360,000; in the data active means activation above about 40%; inconclusive means between about 15% and that limit
#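 Agonist mode: compounds alone added to overnight-plated D2 PathHunter cells for 90 min at 37 C, with 57 uM final dopamine (EC100) defining full response. Beta-arrestin recruitment detected by chemiluminescent reagent, read after 1 h at ambient temperature.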
# D2 antag: D2 dopamine receptor (human) antagonism. hit rate 2% among 340,000. inhibition, % at 10 µM. P14416. AID 485344. HEK293 TREx D2 cells, calcium flux, dopamine EC80; in the data active means inhibition above about 30%; inactive means below that, where a call was filed; further: 0% is about no effect
#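 In this primary screen, negative modulation is detected by tracking calcium flux after an EC80 dopamine challenge in inducible HEK293 T-REx D2 cells preexposed to test compound for 180 s.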
# D2 PAM-2: potentiates the human D2 dopamine receptor allosterically; DiscoveRx D2 beta-arrestin cells, luminescence, 90 min; 100% = 57 uM dopamine signal; AID 624464; hit rate 0.23% among 360,000; potentiation, % (test concentration not listed); in the data active means potentiation above about 50%; inconclusive means mostly about 30% to 49%
#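 PathHunter beta-arrestin assay in DiscoveRx D2 cells. Compounds were added with an EC20 of dopamine (50 nM final) for 90 min at 37 deg C. Luminescence was read 1 h after detection reagent, with 57 uM dopamine as the EC100 control.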
# D2 ag-2: D2 dopamine receptor (human) agonism; HEK293 T-REx D2 cells, calcium flux agonist mode; activation, % at 2 µM; hit rate 0.53% among 340,000; AID 485358;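 active means activation over 3 SD above normal in the single-dose calcium agonist read, cut at about 30% in these data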; further: 0% is about no effect
#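 Agonism is scored from calcium flux in a force-coupled, inducible HEK293 cell line expressing D2, read kinetically for 180 s after compound addition against dopamine controls.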
# An asterisk follows results filed as active; ? = inconclusive; . = no result given.
SMILES,D2 PAM-1,D2 ag-1,D2 antag,D2 PAM-2,D2 ag-2
COc1cccc(C(NC(C)=O)c2nc(-c3ccc(F)cc3OC)cs2)c1 (configuration not stated),.,-6,.,-6,.
O/N=C1\CCCCc2ccccc21,-2,0,33*,-5,-1
CCC(CO)Oc1cc(NCc2ccccc2)c2ncn(C(C)C)c2c1 (configuration not stated),.,6,.,-16,.
CCCNC(=O)Cn1c(=O)/c(=C\c2ccc(-c3ccc([N+](=O)[O-])cc3)o2)s/c1=C\C(=O)C(C)(C)C,-14,-2,54*,7,93*
COc1ccccc1NC(=O)NCC(c1ccco1)N1CCCCC1 (configuration not stated),-15,-4,39*,-28,0
COc1ccc(-n2c(=O)c3c4c(sc3n(Cc3ccc(C(C)(C)C)cc3)c2=O)CCC4)c(OC)c1,-4,.,.,.,0
Cc1ccc(SCCC(=O)NC(C)(C)C)cc1,12,-2,-1,-7,0
CCN(CC)CCSc1nnc2c3cc(F)ccc3n(Cc3ccccc3)c2n1,-18,0,-27,-18,-2
O=C(CN1C(=O)c2ccccc2C1=O)N1CCCCC1,3,-4,-14,-1,1
Cc1ccc(NC(=O)Nc2cc(S(=O)(=O)N(C)C)ccc2C)cc1,-28,-6,37*,-4,-2
COc1ccc(C(=O)NCc2cn3ccsc3n2)cc1OC,33*,-3,-5,-2,1
COc1ccccc1-c1cnc(C(O)c2ccc(F)cc2C)[nH]1 (configuration not stated),.,-3,.,-11,.
N/C(=N\OC(=O)c1ccc(Br)cc1)c1ccccc1,2,6,-6,13,0
Cc1ccc(C)c(NC(=O)CN(C)C(=O)c2ccc3c(=O)n4c(nc3c2)CCC4)c1,-27,-1,33*,-29,0
Oc1oc(-c2ccccc2)nc1C=NCc1ccncc1,5,-3,31*,-13,1
CCN(CC)C(=O)N1CCN(Cc2ccc3c(c2)OCO3)CC1,-10,-2,-16,-4,33*
CC1=C(C(=O)Nc2ccccc2)C(C(C)C)n2nc(SCc3ccccc3C)nc2N1 (configuration not stated),-10,.,.,.,1
O=C(NC1CC1)C1CCN(S(=O)(=O)c2ccc(Cl)cc2)CC1,6,1,32*,-5,0
OC(COc1ccccc1)CN1CCN(c2ccccc2)CC1 (configuration not stated),.,2,.,-43,.
Cc1ccc(NC(=O)Cn2cc(S(=O)(=O)N3CCN(c4ccccc4F)CC3)c3ccccc3c2=O)cc1F,0,.,.,.,0
COc1cccc(-c2onc3ccc(C4(C)OCCO4)cc23)c1,3,?,0,25,1
CCOc1ccc(N2CC(C(=O)N3CCCc4ccccc43)CC2=O)cc1 (configuration not stated),.,0,56*,2,-3
COc1ccc(NS(=O)(=O)c2cccc(NC(=O)NC3CCCCC3)c2)cc1,-8,-3,-10,-11,0
CC1CC(C)CN(C(=O)/C=C/c2ccc(S(=O)(=O)N3CCOCC3)cc2)C1 (configuration not stated),-2,-6,30*,10,0
COC(=O)c1cc(S(=O)(=O)N2CCC(c3cc(OC)ccc3OC)C2)c[nH]1 (configuration not stated),83*,3,-11,-5,0
SMILES,D2 PAM-1,D2 ag-1,D2 antag,D2 PAM-2,D2 ag-2
CCCOC(=O)Nc1cccc(C(C)=O)c1,10,0,35*,-7,0
CC(Oc1ccc(F)cc1)C(=O)Nc1cc(S(=O)(=O)N2CCCCC2)ccc1N1CCOCC1 (configuration not stated),2,0,37*,3,0
CCC(Cn1nnc2ccccc2c1=O)NC(=O)Nc1cc(C)cc(C)c1 (configuration not stated),-27,.,.,.,-1
Cn1nnc(NC(=S)NC(=O)c2cc(Cl)ccc2Cl)n1,-5,-11,31*,-44,-2
CCN(C/C=C/c1ccccc1OC)Cc1ccccc1,-30,1,80*,-26,0
CN(C)CCN(Cc1ccc(Cl)cc1)c1ccccn1,-21,-3,59*,-22,1
O=C(CSc1nnc(-c2ccco2)n1CC1CCCO1)N1CCCCC1 (configuration not stated),1,0,2,-4,1
O=C(NCCN1CCN(C(=O)c2cccc(Br)c2)CC1)C(=O)Nc1ccc(Br)cc1,2,-2,3,-9,0
CCC(C)NC(=O)C1=CC(c2ccc3c(c2)OCO3)=NS(=O)(=O)N1C (configuration not stated),4,.,.,.,10
O=C(CCCc1ccccc1)Nc1ccnn1C1CCN(Cc2ccccc2)CC1,-34,-6,41*,-30,1
CCCN(Cc1nnc(-c2cccs2)o1)C(=O)CN1C(=O)NC2(CCC(C)CC2)C1=O (configuration not stated),13,-4,2,0,0
CCC(C(=O)Nc1ccc(C(=O)OC)cc1)n1nc(-c2ccc(C)cc2)c2c(c1=O)CCCC2 (configuration not stated),-3,.,.,.,0
CCOC(=O)c1ccc(NC(=O)CSc2nnc(CNc3ccc(C)cc3)n2C)cc1,-6,0,-9,50*,1
COCCN1C(=O)/C(=C/c2ccc(N3CCCC3)cc2C)SC1=S,3,1,-24,-8,37*
CN(C)c1nc(Oc2ccc(=O)[nH]n2)nc(N2CCCCC2)n1,-19,-1,31*,-6,0
O=C(O)C[C@@H]1C(=O)O[C@@H]2C(COC(=O)c3cc(O)c(O)c(O)c3)O[C@@H](OC(=O)c3cc(O)c(O)c(O)c3)[C@@H](OC(=O)c3cc(O)c(O)c4c3[C@H]1[C@H](O)C(=O)O4)[C@H]2OC(=O)c1cc(O)c(O)c(O)c1 (some centres not stated),-13,.,-12,.,0
Cc1nc2c(C(=O)NCCC(C)C)c[nH]n2c(=O)c1Cc1ccccc1F,5,3,37*,5,1
CCN1CCC(NC(=O)Nc2ccccc2C(=O)OC)CC1,-5,-1,-13,-17,-1
C#CCOCCOCCOCCNc1nc(N2CCN(C(=O)[C@H](C)n3cc(CCCN=C(N)N)nn3)CC2)nc(N2CCN(C(=O)[C@H](CCCCN)n3cc(CCCC)nn3)CC2)n1,-2,.,31*,.,0
CCc1nn2c(=O)cc(COC(=O)c3cccc(NC(=O)CCc4ccccc4)c3)nc2s1,3,.,.,.,1
O=C(O)c1ccc2noc(-c3ccccc3)c2c1,1,3,-11,-4,0
COCCc1nn2c(=O)cc(COC(=O)c3ccc4c(c3)OCO4)nc2s1,-1,.,.,.,.
Cc1ccc(C(=O)NNC(=S)NC(=O)c2ccccc2)cc1,.,-5,.,-27,.
COc1cc([C@H]2[C@@H]3CCCC[C@]3(O)CCN2Cc2ccccc2F)ccc1O,12,-5,-3,-14,0
Cc1ccc(CNC(=O)CO/N=C/c2ccc(C(C)(C)C)cc2)cc1,-11,-3,38*,-17,1
